The text below walks through data of PubChem BioAssay (NCATS).

The nature of test [1]: qHTS for Inhibitors of ATXN expression: Validation (AID 588378; active = well fitted curve in the direction sought with a large enough effect; an effect the other way counts as inactive or inconclusive; note: series mostly up to about 57 µM; % is set by controls: 0 for no effect and ±100 for the full control effect; nearly all actives have a fitted effect of over 75% in size). A digest of the protocol: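 After a 2 h attachment and 24 h compound incubation, HEK293-ATXN2-FFLuc wells are read for fluorescence at 405 nm excitation/525 nm emission as a viability measure, then for Bright-Glo luminescence reflecting ATXN2 expression.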
The target in test [2] is Estrogen receptor (Homo sapiens) (UniProt P03372). Put plainly: qHTS assay for small molecule antagonists of estrogen receptor alpha signaling (AID 588513; active = well fitted curve in the direction sought with a large enough effect in the signal ratio, with a control signal flat, not every such curve was filed as active; the % refers to the signal ratio; note: % is set by controls: 0 for no effect and ±100 for the full control effect). The method in brief:
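Antagonist-mode qHTS in ER-alpha-UAS-bla HEK 293 cells: compound titration, 0.5nM estradiol for 18 h, CCF4 fluorescence, Hill-derived IC50.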

Test [3] has the same target. Put plainly: qHTS assay for small molecule agonists of estrogen receptor alpha signaling (AID 588514).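 Note: 0% = vehicle only and 100% = reference agonist; nearly all actives have a fitted effect of over 70% in size.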 A digest of the protocol: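 Efficacy is expressed against 20 nM 17-beta-estradiol (100%) and DMSO basal (0%); EC50 from Hill equation. Assay: beta-lactamase reporter in ER-alpha-UAS-bla HEK 293 cells, 18 h compound incubation, CCF4 detection.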
The target in test [4] is Bile acid receptor (Homo sapiens) (UniProt Q96RI1). Put plainly: qHTS assay for small molecule antagonists of farnesoid X receptor signaling (AID 588526). Note: % is set by controls: 0 for no effect and ±100 for the full control effect. A digest of the protocol:
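Antagonist mode: titrated compounds tested against chenodeoxycholic acid stimulation (normalized to 50 uM CDCA and DMSO) in GeneBLAzer HEK293T cells for 16 h. Beta-lactamase read by CCF4 fluorescence; IC50 from Hill fits.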

Test [5] has as its target Peroxisome proliferator-activated receptor gamma (Homo sapiens) (UniProt P37231). Put plainly: qHTS assay for small molecule agonists of peroxisome proliferator-activated receptor gamma signaling (AID 588536; active = well fitted curve in the direction sought with a large enough effect in the signal ratio, with a control signal flat, not every such curve was filed as active; the % refers to the signal ratio;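 note: 0% = DMSO basal wells and 100% = rosiglitazone at 2 µM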). The method in brief: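 Compound treatment: 16 h, 37 C, HEK293 GeneBLAzer cells. Detection: CCF4, 2 h RT. Values: Hill-fit EC50, efficacy as % of 2 uM rosiglitazone.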

Test [6] is described as follows: qHTS assay for small molecule agonists of retinoid X receptor alpha signaling (AID 588544).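 For activation: 0% = DMSO basal wells and 100% = reference agonist.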 As to conditions: HEK293T RXRa-UAS-bla, beta-lactamase reporter, 18 h; 530 nm emission.
The target in test [7] is Retinoic acid receptor RXR-alpha (Homo sapiens) (UniProt P19793). The description is as above.
Test [8] concerns the target Thyroid hormone receptor beta (Homo sapiens) (UniProt P10828). Nature of the test: qHTS assay for small molecule agonists of thyroid hormone receptor beta signaling (AID 588545). A digest of the protocol:
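In this cell-based screen, titrated compounds act on HEK 293 cells held in medium with 2% charcoal/dextran FBS, NEAA and pyruvate for 18 hrs at 37 C. Responses are expressed relative to T3 (10 nM) as 100% and basal DMSO as 0%.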

Test [9] is described as follows: qHTS assay for small molecule antagonists of retinoid X receptor alpha signaling (AID 588546; active = well fitted inhibition curve with a large enough effect in the signal ratio, with a control signal flat, not every such curve was filed as active; the % refers to the signal ratio; note: potency is the fitted concentration of half-maximal effect). As to conditions: HEK293T RXRa-UAS-bla, beta-lactamase ratio, antagonist mode; measured here: W530 green channel, cytotoxicity proxy. The method in brief:
(§1)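 Beta-lactamase reporter inhibition, read as CCF4 fluorescence ratio (ex 405, em 460/530 nm) after 2 h at RT. HEK293T UAS-bla cells, 2500/well, were stimulated with 9-cis-RA at 500 or 100 nM final alongside test compound for 18 h at 37 C.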

In test [10] the target is Retinoic acid receptor RXR-alpha (Homo sapiens) (UniProt P19793). The test is described as above. As to conditions: HEK293T RXRa-UAS-bla, beta-lactamase ratio, antagonist mode. A digest of the protocol: as §1
Test [11] concerns the target Glucocorticoid receptor (Homo sapiens) (UniProt P04150). Nature of the test: qHTS assay for small molecule agonists of glucocorticoid receptor signaling (AID 588532; active = well fitted curve in the direction sought with a large enough effect in the signal ratio, with a control signal flat; the % refers to the signal ratio;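 note: 100% = dexamethasone at 0.1 µM and 0% = DMSO only wells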). As to conditions: HeLa MMTV-bla, beta-lactamase ratio, agonist, 18 h; stronger effect = higher value; percent of dexamethasone control, DMSO zero. The method in brief:
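Cells were plated and rested 3-5 h at 37 C, compounds were added in titration and incubated 18 h, then CCF4 substrate was loaded for 2 h at RT before reading blue/green fluorescence. EC50 came from Hill-equation fitting.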

Test [12] in a line: qHTS assay for small molecule antagonists of peroxisome proliferator-activated receptor delta signaling (AID 588535; active = well fitted inhibition curve with a large enough effect in the signal ratio, with a control signal flat, not every such curve was filed as active; the % refers to the signal ratio;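 for max response: cells co-treated with a PPAR-delta agonist as stimulator during compound exposure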). As to conditions: HEK293T PPARd-UAS-bla, beta-lactamase FRET ratio, 18 h; 460 nm channel. The method in brief:
(§2)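 Fluorescence from CCF4-loaded GeneBLAzer PPAR-delta-UAS-bla HEK293T cells (2 hrs RT loading) quantified reporter inhibition after an 18 hr, 37 C compound exposure across a titration.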

For test [13], the target named is Peroxisome proliferator-activated receptor delta (Homo sapiens) (UniProt Q03181). Described as above. The method in brief:
as §2

The target of test [14] is Glucocorticoid receptor (Homo sapiens) (UniProt P04150). Nature of the test: qHTS assay for small molecule antagonists of glucocorticoid receptor signaling (AID 588533; active = well fitted inhibition curve with a large enough effect in the signal ratio, with a control signal flat, not every such curve was filed as active; the % refers to the signal ratio; note: % is set by controls: 0 for no effect and ±100 for the full control effect). A digest of the protocol:
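Antagonist-mode qHTS: compound titrations added to GRE-bla HeLa cells, then dexamethasone 2 nM final; 18 h, 37 C. CCF4 FRET fluorescence normalized to dexamethasone and DMSO; IC50 from Hill fit.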

Test [15] addresses Peroxisome proliferator-activated receptor gamma (Homo sapiens) (UniProt P37231). Put plainly: qHTS assay for small molecule antagonists of peroxisome proliferator-activated receptor gamma signaling (AID 588537; active = well fitted inhibition curve with a large enough effect in the signal ratio, with a control signal flat, not every such curve was filed as active; the % refers to the signal ratio;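 note: reporter cells co-stimulated with 50 nM rosiglitazone agonist during compound treatment; % of control where 0% means no effect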). A digest of the protocol: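 Fluorescence at 460 and 530 nm (405 nm excitation) reported beta-lactamase cleavage of CCF4 after 2 h room-temperature loading. HEK293 reporter cells in 1% charcoal/dextran-treated FBS had received compound and rosiglitazone for 16 h.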

Test [16] addresses Vitamin D3 receptor (Homo sapiens) (UniProt P11473). Nature of the test: qHTS assay for small molecule antagonists of vitamin D receptor signaling (AID 588541).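 Note: receptor activated by calcitriol during compound treatment; series mostly up to about 77 µM; % is set by controls: 0 for no effect and ±100 for the full control effect.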 A digest of the protocol:
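VDR-UAS-bla HEK293T cells in 2% charcoal-stripped FBS were stimulated with 1-alpha,25-dihydroxyvitamin D3 (3 nM final) plus compound for 16 h at 37 C. The beta-lactamase CCF4 readout was normalized to 50 nM agonist and DMSO, and Hill fits gave IC50.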

For test [17] the target is unchanged. Put plainly: qHTS assay for small molecule agonists of vitamin D receptor signaling (AID 588543).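 Note: 0% = DMSO basal and 100% = reference agonist control.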 A digest of the protocol: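 Measured: β-lactamase reporter activity (CCF4, 405 nm excitation, 460/530 nm emission) in HEK293T VDR-UAS-bla cells after 16 h compound exposure at 37 °C. Normalization against 50 nM 1α,25-dihydroxyvitamin D3 and DMSO; Hill-fit EC50.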

The target in test [18] is Androgen receptor (Homo sapiens) (UniProt P10275). Nature of the test: qHTS assay for small molecule antagonists of androgen receptor signaling (AID 588516; active = well fitted curve in the direction sought with a large enough effect in the signal ratio, with a control signal flat, not every such curve was filed as active; the % refers to the signal ratio; note: % is set by controls: 0 for no effect and ±100 for the full control effect). The method in brief: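 Compounds tested in titration against 10 nM R1881 in AR-responsive bla reporter HEK 293 cells; CCF4 fluorescence (460/530 nm) after 16 h exposure gave IC50 and efficacy.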
The target of test [19] is DNA dC->dU-editing enzyme APOBEC-3G (Homo sapiens) (UniProt Q9HC16). Put plainly: qHTS for inhibitors of Vif-A3G interactions: Validation (AID 588379; active = well fitted curve in the direction sought with a large enough effect; an effect the other way counts as inactive or inconclusive; note: 0% is about no effect). A digest of the protocol: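 Yellow fluorescence (Ex 488, Em 500-530) of Vif-coexpressing HeLa A3G-eYFP cells, scanned by Acumen cytometer, reports blocked A3G degradation. Cells plated at 700/well overnight at 37 deg C before compound addition, then a further overnight compound incubation at 37 deg C.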

Molecules are shown by their SMILES. “And” between values parts separate entries of the source, which are not always exact repeats. Equal values may be shown once. Records with an inconclusive call do not appear. The source made the active and inactive calls. Unless noted, calls come from the whole dose curve.

Estrogen receptor (Homo sapiens), sequence (P03372 whole entry, looked up): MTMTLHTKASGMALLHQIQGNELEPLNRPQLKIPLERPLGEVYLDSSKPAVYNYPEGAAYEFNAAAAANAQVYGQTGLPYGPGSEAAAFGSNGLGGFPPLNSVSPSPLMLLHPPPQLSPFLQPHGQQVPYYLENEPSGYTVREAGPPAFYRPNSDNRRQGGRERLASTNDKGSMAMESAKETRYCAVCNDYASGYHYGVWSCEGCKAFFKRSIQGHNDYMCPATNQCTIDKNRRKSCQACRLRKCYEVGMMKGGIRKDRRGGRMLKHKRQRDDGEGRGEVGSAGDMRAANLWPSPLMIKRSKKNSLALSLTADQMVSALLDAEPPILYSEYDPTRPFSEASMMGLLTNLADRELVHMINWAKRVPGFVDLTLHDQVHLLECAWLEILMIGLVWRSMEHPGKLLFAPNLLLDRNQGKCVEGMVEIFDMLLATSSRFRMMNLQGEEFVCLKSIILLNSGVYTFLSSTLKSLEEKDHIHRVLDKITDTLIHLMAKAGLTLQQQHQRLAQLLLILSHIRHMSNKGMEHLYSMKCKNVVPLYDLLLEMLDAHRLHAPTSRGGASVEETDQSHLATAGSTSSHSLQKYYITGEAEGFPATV
Glucocorticoid receptor (Homo sapiens), sequence (P04150 whole entry, looked up): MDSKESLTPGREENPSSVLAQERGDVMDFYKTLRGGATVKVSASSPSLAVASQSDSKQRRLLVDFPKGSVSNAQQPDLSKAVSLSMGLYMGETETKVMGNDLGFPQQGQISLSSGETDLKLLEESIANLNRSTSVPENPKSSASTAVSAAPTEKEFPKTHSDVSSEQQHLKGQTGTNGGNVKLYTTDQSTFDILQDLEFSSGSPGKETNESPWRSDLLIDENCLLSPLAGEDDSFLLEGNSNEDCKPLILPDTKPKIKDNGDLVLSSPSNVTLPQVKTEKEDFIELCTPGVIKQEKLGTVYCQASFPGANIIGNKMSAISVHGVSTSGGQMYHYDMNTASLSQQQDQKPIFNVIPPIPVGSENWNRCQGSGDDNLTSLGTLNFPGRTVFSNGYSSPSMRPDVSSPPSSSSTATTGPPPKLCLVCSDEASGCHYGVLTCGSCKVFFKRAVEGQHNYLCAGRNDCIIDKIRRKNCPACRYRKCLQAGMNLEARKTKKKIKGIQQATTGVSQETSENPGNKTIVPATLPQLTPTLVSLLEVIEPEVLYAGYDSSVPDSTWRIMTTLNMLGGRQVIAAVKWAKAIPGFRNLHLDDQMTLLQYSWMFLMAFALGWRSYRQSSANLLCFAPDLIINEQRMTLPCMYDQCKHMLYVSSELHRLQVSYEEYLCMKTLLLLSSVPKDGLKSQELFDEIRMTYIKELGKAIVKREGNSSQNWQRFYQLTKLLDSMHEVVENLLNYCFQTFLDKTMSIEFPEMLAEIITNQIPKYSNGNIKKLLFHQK
Thyroid hormone receptor beta (Homo sapiens), sequence (P10828 whole entry, looked up): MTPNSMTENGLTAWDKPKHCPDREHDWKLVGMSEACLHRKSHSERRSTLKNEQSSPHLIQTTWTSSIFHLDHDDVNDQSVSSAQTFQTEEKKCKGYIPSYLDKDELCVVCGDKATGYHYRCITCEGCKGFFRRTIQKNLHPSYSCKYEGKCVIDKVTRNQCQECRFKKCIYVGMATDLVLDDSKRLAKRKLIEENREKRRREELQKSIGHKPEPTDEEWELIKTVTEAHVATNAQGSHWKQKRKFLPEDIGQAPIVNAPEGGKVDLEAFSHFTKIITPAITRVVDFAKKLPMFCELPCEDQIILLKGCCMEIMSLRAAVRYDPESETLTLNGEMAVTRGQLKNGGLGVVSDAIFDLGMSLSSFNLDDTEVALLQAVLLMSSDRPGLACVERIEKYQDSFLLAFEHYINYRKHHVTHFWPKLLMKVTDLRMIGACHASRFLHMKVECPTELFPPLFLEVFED
Peroxisome proliferator-activated receptor gamma (Homo sapiens), sequence (P37231 whole entry, looked up): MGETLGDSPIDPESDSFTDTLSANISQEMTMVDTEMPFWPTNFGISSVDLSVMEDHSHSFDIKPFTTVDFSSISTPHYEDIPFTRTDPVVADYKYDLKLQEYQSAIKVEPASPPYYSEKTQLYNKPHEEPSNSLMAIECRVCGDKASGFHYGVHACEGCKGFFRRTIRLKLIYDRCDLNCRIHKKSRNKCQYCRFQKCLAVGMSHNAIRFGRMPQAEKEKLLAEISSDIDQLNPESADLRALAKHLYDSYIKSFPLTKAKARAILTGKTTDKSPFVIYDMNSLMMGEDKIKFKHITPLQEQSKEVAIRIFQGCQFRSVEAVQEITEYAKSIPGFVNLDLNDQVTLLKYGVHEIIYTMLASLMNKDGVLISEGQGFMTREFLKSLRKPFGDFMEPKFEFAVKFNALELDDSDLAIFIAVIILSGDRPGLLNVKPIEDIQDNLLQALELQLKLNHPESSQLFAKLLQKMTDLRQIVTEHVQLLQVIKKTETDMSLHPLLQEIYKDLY
Retinoic acid receptor RXR-alpha (Homo sapiens), sequence (P19793 whole entry, looked up): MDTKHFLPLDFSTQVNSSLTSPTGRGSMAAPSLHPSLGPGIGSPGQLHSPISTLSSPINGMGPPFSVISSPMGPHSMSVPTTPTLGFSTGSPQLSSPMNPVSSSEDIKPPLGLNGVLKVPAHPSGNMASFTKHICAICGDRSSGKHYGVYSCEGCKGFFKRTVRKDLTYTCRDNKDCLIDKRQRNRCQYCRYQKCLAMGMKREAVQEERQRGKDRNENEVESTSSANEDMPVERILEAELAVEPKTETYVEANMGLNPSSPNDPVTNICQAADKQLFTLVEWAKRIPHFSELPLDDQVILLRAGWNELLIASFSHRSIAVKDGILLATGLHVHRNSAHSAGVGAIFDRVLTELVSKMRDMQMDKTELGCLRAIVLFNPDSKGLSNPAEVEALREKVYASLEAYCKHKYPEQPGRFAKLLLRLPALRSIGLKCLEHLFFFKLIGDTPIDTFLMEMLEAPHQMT
Vitamin D3 receptor (Homo sapiens), sequence (P11473 whole entry, looked up): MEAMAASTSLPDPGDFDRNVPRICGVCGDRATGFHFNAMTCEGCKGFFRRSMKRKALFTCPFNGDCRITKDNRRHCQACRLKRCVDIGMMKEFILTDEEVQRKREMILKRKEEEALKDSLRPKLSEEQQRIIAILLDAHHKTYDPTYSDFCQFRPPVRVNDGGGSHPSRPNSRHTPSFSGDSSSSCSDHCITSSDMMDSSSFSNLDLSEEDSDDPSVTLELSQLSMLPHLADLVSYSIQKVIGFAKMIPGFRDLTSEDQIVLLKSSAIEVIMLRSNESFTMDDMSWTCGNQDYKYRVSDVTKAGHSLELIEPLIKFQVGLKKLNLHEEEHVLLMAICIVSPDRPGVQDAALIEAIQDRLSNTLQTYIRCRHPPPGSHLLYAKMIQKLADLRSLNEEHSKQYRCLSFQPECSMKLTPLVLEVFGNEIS
Peroxisome proliferator-activated receptor delta (Homo sapiens), sequence (Q03181 whole entry, looked up): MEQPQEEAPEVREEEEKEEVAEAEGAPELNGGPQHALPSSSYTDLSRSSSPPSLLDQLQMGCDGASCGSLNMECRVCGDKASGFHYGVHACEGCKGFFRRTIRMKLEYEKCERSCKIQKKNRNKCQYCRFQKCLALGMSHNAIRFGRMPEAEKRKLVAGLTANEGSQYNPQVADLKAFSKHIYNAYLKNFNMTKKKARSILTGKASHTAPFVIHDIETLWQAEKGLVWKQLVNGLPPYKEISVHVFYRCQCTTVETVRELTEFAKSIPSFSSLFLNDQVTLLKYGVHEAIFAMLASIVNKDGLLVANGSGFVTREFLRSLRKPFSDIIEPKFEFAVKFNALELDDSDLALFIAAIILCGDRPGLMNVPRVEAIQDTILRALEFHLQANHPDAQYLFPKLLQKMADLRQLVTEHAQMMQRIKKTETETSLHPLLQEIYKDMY
DNA dC->dU-editing enzyme APOBEC-3G (Homo sapiens), sequence (Q9HC16 whole entry, looked up): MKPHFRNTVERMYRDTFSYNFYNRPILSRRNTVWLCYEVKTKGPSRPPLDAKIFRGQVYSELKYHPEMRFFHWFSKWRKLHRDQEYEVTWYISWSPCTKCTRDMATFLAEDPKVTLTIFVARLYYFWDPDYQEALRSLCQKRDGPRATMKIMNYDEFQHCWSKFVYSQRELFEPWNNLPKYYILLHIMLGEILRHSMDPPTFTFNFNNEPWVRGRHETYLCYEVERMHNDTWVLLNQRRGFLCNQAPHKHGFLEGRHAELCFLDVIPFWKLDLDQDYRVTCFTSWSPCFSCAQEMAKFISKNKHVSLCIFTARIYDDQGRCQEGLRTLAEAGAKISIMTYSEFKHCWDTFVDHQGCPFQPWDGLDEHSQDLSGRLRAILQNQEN
Androgen receptor (Homo sapiens), sequence (P10275 whole entry, looked up): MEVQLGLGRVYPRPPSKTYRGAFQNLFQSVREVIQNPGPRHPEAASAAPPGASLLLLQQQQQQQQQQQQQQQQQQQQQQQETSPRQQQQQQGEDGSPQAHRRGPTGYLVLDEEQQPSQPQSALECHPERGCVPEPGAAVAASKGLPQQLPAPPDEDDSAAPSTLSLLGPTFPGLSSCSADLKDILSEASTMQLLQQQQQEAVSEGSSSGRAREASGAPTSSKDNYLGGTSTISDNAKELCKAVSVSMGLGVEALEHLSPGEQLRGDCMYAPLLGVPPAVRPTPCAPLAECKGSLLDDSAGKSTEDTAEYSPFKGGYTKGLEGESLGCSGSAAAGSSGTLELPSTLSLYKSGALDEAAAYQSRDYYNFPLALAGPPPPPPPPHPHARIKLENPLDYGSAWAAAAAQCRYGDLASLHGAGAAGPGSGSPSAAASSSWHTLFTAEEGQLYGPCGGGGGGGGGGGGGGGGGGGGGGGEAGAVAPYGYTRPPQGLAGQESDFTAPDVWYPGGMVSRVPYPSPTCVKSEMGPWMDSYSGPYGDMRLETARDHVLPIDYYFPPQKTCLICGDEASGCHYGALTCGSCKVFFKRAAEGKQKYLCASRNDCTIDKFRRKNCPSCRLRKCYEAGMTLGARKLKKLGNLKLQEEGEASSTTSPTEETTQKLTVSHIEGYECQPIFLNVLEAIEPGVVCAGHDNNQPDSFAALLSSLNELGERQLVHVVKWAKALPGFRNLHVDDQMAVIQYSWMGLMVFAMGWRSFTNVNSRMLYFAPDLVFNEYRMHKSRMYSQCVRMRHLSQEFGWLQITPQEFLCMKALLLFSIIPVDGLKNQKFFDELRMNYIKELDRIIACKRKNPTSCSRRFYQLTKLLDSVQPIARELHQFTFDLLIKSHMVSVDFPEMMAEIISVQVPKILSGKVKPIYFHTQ

As to `Cn1c(=O)c2[nH]cnc2n(C)c1=O`, the Potency entry in test [1] and in test [4] was “inactive” throughout. In addition, the molecule was called inactive in test [2], in test [3], in test [5], in test [7] and in test [8]. Also, the max response in test [6] is -12.6%; in test [9], -3.21%; in test [10] it was -6.35% (inactive).

With `O=C(Nc1ccc([N+](=O)[O-])cc1Cl)c1cc(Cl)ccc1O`, the Potency entry in test [1] is “inactive”. The activation in test [11] was -5.17% (inactive). The result in [8] was inactive. For the same molecule, the max response in [9] is 3.51%. Moreover, the Potency in test [10] is 2510 nM (active).

As for `Clc1ccc(C(c2ccccc2Cl)C(Cl)Cl)cc1` (stereo not drawn), the Potency result in [1] was “inactive”. Moreover, the activation in test [11] was -3.98% (inactive). For the same molecule, in [12], the max response is -16.9%. Also, the outcome in test [13] and in test [8] was inactive.

Regarding `CC(C)Cc1ccc(C(C)C(=O)O)cc1` (stereo not drawn), the Potency result in test [1], in test [14] and in test [15] was “inactive” in each case. For the same molecule, the outcome in test [2], in [3], in test [13], in test [5], in test [7] and in test [8] was inactive. Also, in [11], the activation is -8.45% (inactive). The max response in [12] is 43%; in test [6], 27.4%; in test [9], 4.68%; in test [10] it was -17.6% (inactive).

In the case of `O=c1[nH]cc(F)c(=O)[nH]1`, the outcome in test [2], in test [16], in [17] and in test [7] was inactive. In addition, in [14], the Potency result is “inactive”. Moreover, the results for the max response in test [6], in [9] and in [10] were -12.4%, -11.8% and 17.9% (inactive), respectively.

Regarding `CC(COc1ccccc1)N(CCCl)Cc1ccccc1` (stereo not drawn), the Potency entry in test [1] and in test [14] was “inactive” in each case. Further, the outcome in [5], in test [16], in test [17], in test [7] and in [8] was inactive. The max response in test [6] is 23% and 19%; in test [9], 9.59% and -12.9%; in test [10], 13.6% (inactive) and -11.7% (inactive).

For `CN(C)CCOC(c1ccccc1)c1ccccc1`, the molecule was classed as inactive in [3] and in test [18]. Further, in test [11], the activation is -3.72% (inactive). For the same molecule, in [14], the Potency entry was “inactive”.

In the case of `C[C@](N)(Cc1ccc(O)c(O)c1)C(=O)O`, the call in test [19], in [13], in test [5], in [16], in [17] and in [7] was inactive. In test [8], the molecule was called inactive. Also, the max response in [12] is -4.18%; in test [6], -1.09%; in [9], -16.7%; in test [10] it was -26.4% (inactive). The Potency entry in test [15] is “inactive”.

In the case of `CN1CCC(=C2c3ccccc3CC(=O)c3sccc32)CC1`, in test [19], the outcome was inactive.

With `CC(C)NCC(O)c1ccc(O)c(O)c1` (stereo not drawn), the Potency result in [1], in [14] and in [15] was “inactive” in each case. The activation in test [11] is -1.74% (inactive). Further, the max response was 4.84% and 9.19% in [12]; -7.52% and -0.93% in [6]; -15.7% and 0.88% in test [9]; -2.1% (inactive) and -5.01% (inactive) in test [10]. The outcome in test [13], in [5], in [16], in [17], in [7] and in test [8] was inactive.
